Reference: PubChem BioAssay (EPA / NIEHS)
Values joined by “and” are separate entries in the source; they are usually repeats but may differ in a detail not shown here. Identical values can stand only once. The source holds several records for some structures; these can differ, active in one and inactive in another. Active and inactive are the calls of the source. How the source made its calls: active means hit-call score of the fitted dose curve at least 0.9, where 1 is the maximum; inactive means score below 0.9.

Experiments:
[1] = ATG_CRE_CIS: Attagene CIS-FACTORIAL HepG2 Assay for human cAMP Responsive Element (CRE) binding protein 3 (AID 2282926); settings: HepG2 CRE cis-reporter, Attagene multiplexed mRNA; actives raise or lower the signal
In short: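 Multiplexed transcription-unit reporters transfected into HepG2; 24 h dosing; RT-PCR/capillary electrophoresis fluorescence read-out; bidirectional fit vs DMSO.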

[2] = molecular target: CCAAT/enhancer-binding protein beta (Homo sapiens) (UniProt P17676); experiment: ATG_C_EBP_CIS: Attagene CIS-FACTORIAL HepG2 Assay for human CCAAT/Enhancer Binding Protein (C/EBP) beta (AID 2282927); settings: HepG2 Attagene cis-factorial transcription factor reporter; actives raise or lower the signal
CCAAT/enhancer-binding protein beta (Homo sapiens), sequence (P17676 whole entry, looked up): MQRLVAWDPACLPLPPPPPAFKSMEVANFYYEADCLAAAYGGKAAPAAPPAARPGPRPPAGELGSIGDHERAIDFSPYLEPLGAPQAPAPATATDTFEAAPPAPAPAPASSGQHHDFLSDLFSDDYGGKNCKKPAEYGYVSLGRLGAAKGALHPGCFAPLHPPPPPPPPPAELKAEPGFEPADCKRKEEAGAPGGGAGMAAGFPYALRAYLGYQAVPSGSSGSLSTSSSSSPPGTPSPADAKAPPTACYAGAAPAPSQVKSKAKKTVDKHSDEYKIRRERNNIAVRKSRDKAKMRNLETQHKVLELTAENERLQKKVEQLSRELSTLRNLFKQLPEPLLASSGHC
In short: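 Endogenous transcription factor activity in human liver HepG2 cells is inferred from induction of a CEBPB-linked reporter mRNA. Exposure lasts 24 h; activity is fitted in both directions relative to DMSO.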

[3] = ATG_CMV_CIS: Attagene CIS-FACTORIAL HepG2 Assay for human CMV (Internal Marker) (AID 2282928); settings: HepG2 CMV promoter reporter, transcription factor profiling; actives raise or lower the signal;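 further: endpoint acts as a background internal control marker rather than a target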
In short: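 Endogenous transcription factor activity read in HepG2 via transfected cis-promoter reporter units. After 24 h dosing, reporter mRNA measured by RT-PCR/capillary electrophoresis; gain or loss of signal fit relative to DMSO.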

[4] = ATG_DR4_LXR_CIS: Attagene CIS-FACTORIAL HepG2 Assay for human Liver X Receptor (LXR), DR4 submotif (AID 2282929); settings: HepG2 Attagene DR4 cis-reporter, mRNA transcription; AC50: actives raise or lower the signal unless noted; outcome: actives raise or lower the signal unless noted
In short: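 Endogenous factor activity at a DR4 cis-element is read as reporter mRNA in transiently transfected HepG2 cells. Exposure lasts 24 h; transcripts are amplified, fluorescently labelled and sized by capillary electrophoresis, with DMSO as baseline.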

[5] = molecular target: Aryl hydrocarbon receptor (Homo sapiens) (UniProt P35869); experiment: ATG_Ahr_CIS: Attagene CIS-FACTORIAL HepG2 Assay for human Aryl Hydrocarbon Receptor (Ahr) (AID 2282930); settings: HepG2 AhR cis-factorial reporter transcription; actives raise or lower the signal
Aryl hydrocarbon receptor (Homo sapiens), sequence (P35869 whole entry, looked up): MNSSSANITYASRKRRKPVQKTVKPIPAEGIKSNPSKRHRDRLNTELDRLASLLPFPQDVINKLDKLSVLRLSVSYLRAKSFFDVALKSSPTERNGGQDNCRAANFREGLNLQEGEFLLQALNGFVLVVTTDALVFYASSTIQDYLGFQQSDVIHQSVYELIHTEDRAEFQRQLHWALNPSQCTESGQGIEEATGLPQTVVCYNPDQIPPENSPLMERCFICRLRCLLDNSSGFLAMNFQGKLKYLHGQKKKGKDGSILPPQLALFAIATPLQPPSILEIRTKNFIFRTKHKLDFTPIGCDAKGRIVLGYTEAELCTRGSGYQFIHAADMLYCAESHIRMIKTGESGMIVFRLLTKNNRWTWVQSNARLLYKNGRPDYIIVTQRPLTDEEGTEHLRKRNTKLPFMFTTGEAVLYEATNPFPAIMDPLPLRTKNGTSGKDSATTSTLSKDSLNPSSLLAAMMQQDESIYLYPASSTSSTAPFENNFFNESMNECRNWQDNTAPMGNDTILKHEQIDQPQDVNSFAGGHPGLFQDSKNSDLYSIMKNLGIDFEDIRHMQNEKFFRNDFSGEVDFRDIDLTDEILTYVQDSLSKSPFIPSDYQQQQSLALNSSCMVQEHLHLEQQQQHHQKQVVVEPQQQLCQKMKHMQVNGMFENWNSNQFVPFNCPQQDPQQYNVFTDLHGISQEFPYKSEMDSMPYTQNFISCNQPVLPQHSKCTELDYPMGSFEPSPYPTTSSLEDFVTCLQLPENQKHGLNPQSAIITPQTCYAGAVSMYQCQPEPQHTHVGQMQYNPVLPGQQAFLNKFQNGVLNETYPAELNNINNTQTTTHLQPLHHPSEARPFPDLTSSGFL
In short: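 Transient MRTU transfection of HepG2 → 24 h compound exposure → total RNA, oligo(dT) RT → PCR, 6-FAM extension, HpaI cut → CE fluorescence. DMSO = baseline; bidirectional curve fit.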

[6] = ATG_AP_2_CIS: Attagene CIS-FACTORIAL HepG2 Assay for human Activator Protein 2 (AP-2) (AID 2282932); settings: HepG2 AP-2 cis-reporter, Attagene transcription factor profiling; AC50: actives raise or lower the signal unless noted; outcome: actives raise or lower the signal unless noted
In short: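 Step one: transient transfection of HepG2 with reporter transcription units. Step two: 24 h chemical exposure. Step three: RNA extraction, RT-PCR, labelled fragment analysis by capillary electrophoresis; DMSO serves as baseline.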

[7] = ATG_BRE_CIS: Attagene CIS-FACTORIAL HepG2 Assay for human Bone Morphogenetic Protein (BMP) Response Element (BRE) (AID 2282933); settings: HepG2 BMP response element reporter, Attagene transcription factor profiling; actives raise or lower the signal
In short: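 Fluorescence-labelled reporter cDNA fragments, separated by capillary electrophoresis, gave the signal for this component of a 52-readout multiplex. HepG2 cells were transfected, exposed to chemicals for 24 h, and compared with DMSO using bidirectional fitting.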

[8] = molecular target: Retinoic acid receptor alpha (Homo sapiens) (UniProt P10276); experiment: ATG_DR5_RAR_CIS: Attagene CIS-FACTORIAL HepG2 Assay for human Retinoic Acid Receptor Alpha (RARE), DR5 submotif (AID 2282934); settings: HepG2 Attagene cis-factorial RARE DR5 reporter, mRNA; actives raise or lower the signal
Retinoic acid receptor alpha (Homo sapiens), sequence (P10276 whole entry, looked up): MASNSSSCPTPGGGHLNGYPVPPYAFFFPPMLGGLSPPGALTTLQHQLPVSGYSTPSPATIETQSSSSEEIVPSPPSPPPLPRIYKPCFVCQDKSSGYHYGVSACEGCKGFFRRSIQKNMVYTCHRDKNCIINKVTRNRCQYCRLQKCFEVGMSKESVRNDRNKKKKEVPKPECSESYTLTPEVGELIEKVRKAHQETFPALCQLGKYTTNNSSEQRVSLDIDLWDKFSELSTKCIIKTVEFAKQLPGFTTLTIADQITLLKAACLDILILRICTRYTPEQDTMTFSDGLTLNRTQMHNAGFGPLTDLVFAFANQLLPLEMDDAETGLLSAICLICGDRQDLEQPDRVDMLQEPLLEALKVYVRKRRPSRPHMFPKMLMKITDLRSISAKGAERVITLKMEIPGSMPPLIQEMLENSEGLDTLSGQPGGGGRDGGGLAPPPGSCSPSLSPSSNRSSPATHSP
In short: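 Transient MRTU transfection of HepG2; 24 h compound treatment; TriZol RNA, oligo(dT) RT, PCR, FAM labelling, capillary electrophoresis. Bidirectional fit vs DMSO. Endogenous TF activity at DR5 RARE.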

[9] = molecular target: Transcription factor E2F1 (Homo sapiens) (UniProt Q01094); experiment: ATG_E2F_CIS: Attagene CIS-FACTORIAL HepG2 Assay for human E2F Transcription Factor 1 (AID 2282935); settings: HepG2 Attagene cis-reporter, E2F reporter RNA transcripts; actives raise or lower the signal
Transcription factor E2F1 (Homo sapiens), sequence (Q01094 whole entry, looked up): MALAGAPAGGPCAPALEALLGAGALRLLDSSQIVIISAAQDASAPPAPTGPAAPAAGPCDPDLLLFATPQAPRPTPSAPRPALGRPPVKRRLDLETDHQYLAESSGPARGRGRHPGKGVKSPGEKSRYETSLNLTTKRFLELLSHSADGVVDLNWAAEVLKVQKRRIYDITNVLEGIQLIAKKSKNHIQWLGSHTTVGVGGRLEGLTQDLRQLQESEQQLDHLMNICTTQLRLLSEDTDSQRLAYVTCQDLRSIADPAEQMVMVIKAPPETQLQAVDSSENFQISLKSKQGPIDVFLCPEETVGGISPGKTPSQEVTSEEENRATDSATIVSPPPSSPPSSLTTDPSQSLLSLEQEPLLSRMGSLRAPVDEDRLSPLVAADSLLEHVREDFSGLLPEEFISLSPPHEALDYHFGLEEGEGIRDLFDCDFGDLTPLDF
In short: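 Total RNA from 24 h-treated, reporter-transfected HepG2 cells undergoes DNase I treatment, oligo(dT) reverse transcription, PCR and 6-FAM primer extension before capillary electrophoresis.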

[10] = ATG_E_Box_CIS: Attagene CIS-FACTORIAL HepG2 Assay for human Enhancer Box (E-box) (AID 2282936); settings: HepG2 E-box cis-reporter transcription, actives raise or lower the signal
In short: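 DMSO served as negative control and baseline for bidirectional fitting. Human hepatoma HepG2 cells, transiently transfected with cis-reporter constructs, were dosed 24 h; reporter mRNA read by RT-PCR and capillary electrophoresis.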

[11] = APR_HepG2_P-H2AX_72hr: Apredica 72-hour HepG2 Assay for H2AX Phosphorylation (AID 2282916); settings: imaging, actives raise or lower the signal;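 further: phospho-histone H2A.x immunostain intensity per cell marking DNA damage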
In short: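 HepG2 human liver cells were exposed for 72 hr to compounds at 0.39–200 uM (10 concentrations, duplicate per plate) in 0.5% v/v DMSO. Fixed, permeabilized cells were immunolabeled for phospho-histone H2A.x with Hoechst 33342 and imaged by HCS fluorescence; bidirectional fit versus DMSO.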

[12] = APR_HepG2_MitoMembPot_72hr: Apredica 72-hour HepG2 Assay for Mitochondrial Membrane Potential (AID 2282917); settings: imaging, actives raise or lower the signal
In short: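 Membrane potential read by MitoTracker Red CMXRos (250 nM, 30 min, pre-fixation) fluorescence imaging of HepG2 after 72 hr exposure. Ten concentrations, 0.39–200 uM, duplicate wells, 0.5% DMSO; fitted in both directions against DMSO baseline.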

[13] = APR_HepG2_MicrotubuleCSK_72hr: Apredica 72-hour HepG2 Assay for Microtubule CSK Stabilty (AID 2282919); settings: HepG2 microtubule cytoskeleton, high-content imaging, actives raise or lower the signal
In short: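 Read-out is tubulin fluorescence intensity from high-content imaging of HepG2 cells, with nuclei identified by Hoechst 33342. Treatment lasts 72 h at 0.39–200 uM, and curves are fitted bidirectionally against the DMSO negative control.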

[14] = APR_HepG2_P-H2AX_24hr: Apredica 24-hour HepG2 Assay for H2AX Phosphorylation (AID 2282920); settings: high-content imaging, actives raise or lower the signal
In short: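 High-content imaging of phospho-histone H2A.x immunofluorescence, nuclei counterstained with Hoechst 33342, in fixed HepG2 cells. Compounds ran 0.39–200 uM in duplicate for 24 h, final DMSO 0.5%. Signal change fitted both directions against DMSO.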

[15] = APR_HepG2_StressKinase_72hr: Apredica 72-hour HepG2 Assay for Stress Kinase (AID 2282921); settings: HepG2 stress kinase (phospho-c-Jun) imaging, actives raise or lower the signal
In short: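 Cells were exposed for 72 h to ten concentrations (0.39–200 uM, duplicate) at 0.5% v/v DMSO final, then fixed with 3.7% formaldehyde, permeabilized and immunostained for phospho-c-Jun (Cy3 secondary) with Hoechst nuclear counterstain.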

[16] = APR_HepG2_StressKinase_24hr: Apredica 24-hour HepG2 Assay for Stress Kinase (AID 2282922); settings: HepG2 stress kinase (phospho-c-Jun) imaging, actives raise or lower the signal
In short: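 HepG2, 24 hr dosing, 0.39–200 uM in duplicate, 0.5% DMSO; formaldehyde fix (3.7%), 0.5% Triton X-100; anti-phospho-c-Jun + Cy3 secondary, Hoechst counterstain; ArrayScan imaging; bidirectional curve fit vs DMSO baseline.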

[17] = APR_HepG2_MitoMass_72hr: Apredica 72-hour HepG2 Assay for Mitochondrial Mass (AID 2282924); settings: high-content imaging, actives raise or lower the signal;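 further: MitoTracker Red CMXRos stain intensity per cell imaged as mitochondrial mass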
In short: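 HepG2, 72 hr cmpd, 10 conc 0.39–200 uM in dup, DMSO 0.5% v/v. MitoTracker Red CMXRos 250 nM 30 min pre-fix; formaldehyde 3.7% fix 30 min RT. HCS imaging, gain/loss fit vs DMSO.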

[18] = APR_HepG2_NuclearSize_72hr: Apredica 72-hour HepG2 Assay for Nuclear Size (AID 2282925); settings: high-content imaging, actives raise or lower the signal
In short: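 HepG2; cpd 0.39–200 uM, 10 conc, duplicate; 72 h; DMSO 0.5% v/v; fix 3.7% formaldehyde 30 min RT; Triton permeabilization; Hoechst 2 ug/mL; HCS imaging 20x; nuclear diameter; gain/loss fit vs DMSO.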

[19] = ATG_AP_1_CIS: Attagene CIS-FACTORIAL HepG2 Assay for human Activator Protein 1 (AP-1) (AID 2282931); settings: HepG2 Attagene cis-factorial AP-1 reporter mRNA; actives raise or lower the signal
In short: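 Fluorescence of labelled PCR fragments separated by capillary electrophoresis gives reporter mRNA levels. HepG2 with transfected cis-regulated reporter units, 24 h exposure; DMSO serves as baseline for bidirectional curve fits.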

Measured: AC50

CC(C)C=O
inactive: [1] | [2] | [3] | [4] | [5] | [6] | [7] | [8] | [9] | [10]
active: [3] 87.6 µM | [4] 26.8 µM

N=C(N)c1ccc(OCCCCCOc2ccc(C(=N)N)cc2)cc1
active: [11] 25.1 µM | [14] 39.7 µM | [17] 11.3 µM | [18] 45.5 µM | [3] 0.781 µM | [4] 116 µM | [19] 813 nM | [7] 23.3 µM | [10] 137 µM
inactive: [12] | [13] | [15] | [16] | [1] | [2] | [6] | [8] | [9]

Cc1[nH]nc2c1N=C(c1ccccc1Cl)c1cc([N+](=O)[O-])ccc1N2
active: [11] 19.8 µM | [12] 0.432 µM | [14] 24.9 µM | [15] 11.7 µM | [16] 19.8 µM | [17] 0.248 µM | [18] 0.325 µM | [4] 2.67 µM | [19] 125 nM
inactive: [13] | [1] | [2] | [7] | [8] | [9]

CC(O)COc1ccccc1 (configuration not stated)
inactive: [1] | [2] | [3] | [4] | [5] | [19] | [6] | [7] | [8] | [10]
active: [5] 6.06 µM

CCCCC=O
inactive: [11] | [12] | [13] | [14] | [15] | [16] | [17] | [18] | [1] | [2] | [4] | [19] | [6] | [7] | [10]

O=C(CC(=O)C(F)(F)C(F)(F)C(F)(F)F)c1cccs1
active: [1] 44.6 µM and 67.1 µM | [2] 66 µM | [3] 50 µM | [5] 11.4 µM and 50 µM | [19] 35.2 µM and 42 µM
inactive: [2] | [4] inactive [setting not given] | [6] inactive [setting not given] | [7] | [9] | [10]

CCC(C)c1ccccc1O (configuration not stated)
inactive: [1] | [2] | [3] | [4] | [5] | [19] | [6] | [7] | [8]

OCC(CO)(CBr)CBr
inactive: [11] | [14] | [15] | [16] | [18] | [1] | [2] | [3] | [4] | [5] | [19] | [6] | [7] | [8] | [9] | [10]
